VP16 counter = counter-screen for ROR gamma inhibitors: Gal4-VP16 reporter; Drosophila S2 Gal4-VP16 UAS-luciferase, luminescence, 20 h; Potency, µM (doses to about 53.6 µM), without a hit: top-dose activity, negative = inhibition, most hits filed as inhibitors; 310,000 compounds, 3.5% hits;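 further: Gal4-VP16 expression switched on by copper sulfate through the metallothionein promoter; potency means the concentration at half of the fitted maximal effect; nearly all actives have a fitted effect of over 50% in size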
ELG1 DNA repair = inhibitors of ELG1-dependent DNA repair in HEK293T cells; HEK293T ELG1-luciferase reporter, luminescence, 16 h; DNA damage induced by 5-fluorouridine; 330,000 compounds, 2.3% hits; Potency, µM (doses to about 46.1 µM), for the others: at the highest dose activity change, negative = inhibition, most hits filed as inhibitors; further: potency means the concentration at half of the fitted maximal effect; nearly all actives have a fitted effect of over 55% in size
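Reporter activity after DNA damage by 5-fluorouridine is monitored. Compound-treated cells incubate 16 hr at 37 °C, then ONE-Glo is added for 30 min before luminescence reading.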
DT40 TDP1 no CPT = qHTS for Inhibitors of human tyrosyl-DNA phosphodiesterase 1 (TDP1): qHTS in cells in absence of CPT. DT40 Tdp1-/- hTDP1 cells, no CPT, ATP luminescence, 48 h. Potency, µM (doses to about 46.2 µM), without a hit: at the top dose activity change, negative = growth inhibition, hits mostly inhibitors. 420,000 compounds, 15% hits; further: potency means the concentration at half of the fitted maximal effect; nearly all actives have a fitted effect of over 55% in size
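Growth kinetics read by CellTiter-Glo luminescence after ≥48 hr at 37 °C. Cells: DT40 Tdp1-/- stably carrying human TDP1, 400 per well, compound exposure in the absence of CPT (DMSO vehicle).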
RORgamma inh = blocks mouse ROR gamma transcriptional activity; 310,000 compounds, 5.4% hits; Drosophila S2 Gal4-RORgamma UAS-luciferase reporter, 20 h; AID 2551; P51450; Potency, µM (highest dose often 53.6 µM), for inactives: at the top dose activity change, negative = inhibition, usual class: inhibitors; further: potency means the concentration at half of the fitted maximal effect; nearly all actives have a fitted effect of over 60% in size
Target sequence (P51450 whole entry, looked up, the tested form may be a part): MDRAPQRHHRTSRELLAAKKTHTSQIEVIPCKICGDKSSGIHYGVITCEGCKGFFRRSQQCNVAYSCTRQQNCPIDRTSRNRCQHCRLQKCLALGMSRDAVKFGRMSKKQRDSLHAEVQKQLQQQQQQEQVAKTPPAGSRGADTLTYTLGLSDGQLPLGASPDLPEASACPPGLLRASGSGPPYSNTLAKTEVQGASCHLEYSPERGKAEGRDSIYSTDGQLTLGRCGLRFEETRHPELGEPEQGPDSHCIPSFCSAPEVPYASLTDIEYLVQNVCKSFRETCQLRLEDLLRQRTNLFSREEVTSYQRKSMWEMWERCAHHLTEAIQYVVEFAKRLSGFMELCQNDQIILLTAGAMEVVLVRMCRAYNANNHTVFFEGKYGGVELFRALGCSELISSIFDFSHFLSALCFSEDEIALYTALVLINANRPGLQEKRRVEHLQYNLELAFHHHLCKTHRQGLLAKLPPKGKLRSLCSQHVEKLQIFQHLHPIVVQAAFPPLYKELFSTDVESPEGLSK
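Stably transfected Drosophila Schneider cells are the test system, with ROR gamma fused to Gal4 and luciferase under UAS control; luminescence is read after 20 hr of 700 uM copper sulfate induction at ambient temperature.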
IL-1B inflam inh = inflammasome signaling inhibition, IL-1 beta readout; THP-1 LPS/ATP IL-1B secretion, AlphaLISA, 16 h; active compounds read low; activity change, % at 57.5 µM; 360,000 compounds, 4.7% hits; AID 743279; in the data active means activity change below about -50%; inconclusive means mostly about -30% to -49%
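THP-1 cells pretreated 1 hr with compounds (up to 57.5 uM final), then stimulated with LPS (250 ng/mL final) plus ATP (1.25 mM final); secreted IL-1B measured by AlphaLISA after 16 hr, decreased signal indicating inhibition.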
DT40 TDP1 CPT = growth inhibition of DT40 Tdp1-/-;hTDP1 cells with camptothecin (screen for TDP1 inhibitors). AID 686979. 420,000 compounds, 12% hits. Potency, µM (top dose mostly 46.2 µM), inactives show top-dose activity change, negative = growth inhibition, actives largely listed as inhibitors. chicken DT40 Tdp1-/-;hTDP1 cells + 20 nM CPT, ATP luminescence, 48 h; further: potency means the concentration at half of the fitted maximal effect; nearly all actives have a fitted effect of over 55% in size
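Chicken DT40 Tdp1-/- cells stably complemented with human TDP1 were seeded at 400 cells/well in medium containing 20 nM camptothecin, exposed to pin-transferred compounds, and grown at 37 °C for at least 48 hr. Viability was read as ATP luminescence.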
Numbers without * were called inactive; i = inactive; ? = inconclusive; / = no result shown; [ ] = dose if it differs, or a comment. In the library only some 21% were active in any assay of this set; here they are far more common. Unless noted, the call rests on the fitted dose curve; in most records, active means well fitted curve in the direction sought with a large enough effect; inconclusive means small, poorly fitted or top-dose-only effect, or another doubt; inactive means no such curve, though single readings can be large; an effect the other way counts as inactive or inconclusive. On the % scale 0 is the no-effect control and ±100 the full control effect.

SMILES	VP16 counter	ELG1 DNA repair	DT40 TDP1 no CPT	RORgamma inh	IL-1B inflam inh	DT40 TDP1 CPT
Cc1ccc(NCc2n[nH]c(=S)n2-c2ccccc2)cc1	-5%	-1%	1%	8.9µM*	30	2%
O=C(CCc1nc2ccccc2c(=O)[nH]1)Nc1cc(C(F)(F)F)ccc1N1CCCC1	/	6%	-1%	/	69	-19%
CCOC(=O)c1c(C)n(C)c2cc(OCCN(CC)CC)ccc12	6%	-4%	0%	9%	-55*	1%
O=C(NCCS(=O)(=O)N1CCN(c2ccccc2)CC1)C1CC1	/	18%	-8%	/	12	-5%
O=C(C1CCN(S(=O)(=O)c2ccc3c(c2)OCCO3)CC1)N1CCc2ccccc21	1%	23µM*	21µM*	16%	-7	?
CN(Cc1ccccc1Cl)C(=O)CNC(=O)C12CC3CC(CC(C3)C1)C2	/	2%	?	/	4	21µM*
COc1ccc(CCNC(=O)c2ccc3[nH]c(C)c(C)c3c2)cc1OC	/	/	23µM*	/	/	?
Cc1ccc(-n2nc3c(=O)n(CCCC(=O)NCCc4ccccc4C)nc(C)c3c2C)cc1	-7%	-19%	12µM*	11%	?	?
Cc1ccc(-n2cccn2)c(CN2CCCC(C(=O)c3sccc3C)C2)c1 (stereo not drawn)	-9%	16µM*	23µM*	-23%	-95*	23µM*
COc1cc([N+](=O)[O-])cc(/C=N/NC(=O)c2cncc(Br)c2)c1O	?	23µM*	18µM*	2.8µM*	74	4.6µM*
O=C(O)CCC(=O)NNC(=O)COc1ccc(Cl)cc1Cl	-3%	4%	-11%	2%	-4	-1%
COc1ccc(-c2nc(CS(=O)CC(=O)NC(C)CCc3ccccc3)c(C)o2)cc1OC (stereo not drawn)	-5%	18µM*	?	11%	-20	?
O=C(c1[nH]c(C(F)(F)F)nc1-c1ccccc1)N1CCC2(CC1)C(=O)NCN2c1ccccc1	/	/	1%	/	34	2%
Nc1cc(S(=O)(=O)N2CCOCC2)ccc1Oc1cccc(Br)c1	/	13%	?	/	-61*	?
COC(=O)c1ccc(C(=O)OC)c(NC(=O)C2CCCO2)c1 (stereo not drawn)	/	11%	-10%	/	15	-11%
COc1ccc(-c2oc3ccc(-c4cc(OC)c(OC)c(OC)c4)cc3c2C#Cc2ccccn2)cc1	/	?	?	/	-2	18µM*
CC(C)Cn1c(-c2csc(C(C)C)c2)n[nH]c1=S	-25%[10 µM]	3%	?	2µM*	-8	?
O=c1cc(-c2ccccc2)oc2cc(O[C@@H]3O[C@H](CO)[C@@H](O)[C@H](O)[C@H]3O)c(O)c(O)c12	-6%	/	?	-4%	/	?
NS(=O)(=O)c1ccc(CCNc2ncnc3c2c(-c2ccccc2)cn3-c2ccc(F)cc2)cc1	-25%	16µM*	?	32%	/	?
Cc1ccccc1S(=O)(=O)N1CCN(c2ccc3c(c2)C2CC3CCN2C(=O)OCc2ccccc2)CC1 (stereo not drawn)	/	/	16µM*	/	1	?
COC(=O)COc1ccc(/C=N/NS(=O)(=O)c2ccccc2)cc1	0%	-14%	-13%	-13%	-92*	1%
COc1ccc(C2=NN(c3ccc(C(=O)O)cc3)C(c3ccc(OC)c(OC)c3)C2)cc1 (stereo not drawn)	-15%	?	?	7.1µM*	-17	-22%
COc1cc(C(=O)NCCNc2nc3c(C)c(C)ccc3cc2C#N)cc(OC)c1OC	14%	0%	-15%	12%[1.91 µM]	-24	-2%
COc1ccc(NC(=O)N2CC[C@@]3(CCCN(S(C)(=O)=O)C3)C2)cc1	-10%	/	-2%	-13%	/	-2%
C[C@@H](c1ccccc1)N1Cc2ccccc2Oc2cc(Br)ccc2S1(=O)=O	/	-15%	-25%	/	-8	?
SMILES	VP16 counter	ELG1 DNA repair	DT40 TDP1 no CPT	RORgamma inh	IL-1B inflam inh	DT40 TDP1 CPT
Cn1c(CO)cnc1SCc1ccc(Cl)cc1	-7%	?	5%	-9%	-7	-1%
CCOc1ccc(CCNC(=O)c2cc3sc(Cl)cc3n2C)cc1OCC	8%	-3%	?	-20%	15	?
Cc1cccc(C(=O)Nc2ccc(C(=O)OCc3cc(=O)n4c5c(sc4n3)CCCC5)cc2)c1	/	/	-26%	/	/	-15%
CCn1c(CN2CCCCC2)nc2cc(NC(=O)COc3cc(C)ccc3C(C)C)ccc21	/	/	?	/	/	18µM*
CSc1ncnc2c1ncn2CCCNCc1ccc(C)o1	/	/	-29%	/	11	0%
CCn1c(SCC(=O)N2CCN(c3ccccc3)CC2)nc2c([nH]c3ccccc32)c1=O	-7%	-3%	8.2µM*	-22%	i	15µM*
Cc1ccccc1-c1nc(-c2ccc(Br)o2)no1	-1%	?	5%	-19%	38	26%
O=C(O)c1ccc(-c2ccc(OS(=O)(=O)c3ccccc3F)cc2)cc1	?	?	-8%	?	-16	-4%
Cc1ccc2[nH]c3c(c2c1)CN(C(=O)CN1CCN(c2cccc(C)c2C)CC1)CC3	-3%	?	21µM*	-7%	-11	23µM*
O=C(COc1ccc(C(F)(F)F)cc1[N+](=O)[O-])Nc1cccc(C(F)(F)F)c1	-3%	11%	-16%	-17%	-10	24%
COc1cc2c(cc1OC)C(NNC(=O)c1ccc(Br)o1)=NC(C)(C)C2	-15%	?	?	-34%	0	21µM*
O=Cc1cn[nH]c1-c1ccccc1	1%	12%	-20%	-1%	4	2%
CCC(=O)c1ccc(OCC(=O)Nc2cccc(S(=O)(=O)N3CCCCCC3)c2)cc1	/	20%	5.2µM*	/	4	7.3µM*
Cc1ccc(S(=O)(=O)Nc2cccc3c2O[C@H](CN(C)C(=O)Nc2ccc(C(F)(F)F)cc2)[C@@H](C)CN([C@H](C)CO)C3=O)cc1	/	-7%	?	/	-11	16µM*
CCOc1ccc(NC(C(=O)Nc2cccc(C(C)=O)c2)c2ccccc2)cc1 (stereo not drawn)	27%	-19%	15µM*	?	0	15µM*
C/C(=C/c1ccccc1)C(=O)N1CCN(c2ccccc2F)CC1	-1%	1%	-10%	32%	25	-10%

High-throughput results as filed in PubChem.
